Experimental data taken from ChEMBL document CHEMBL1157539, “Thousands of chemical starting points for antimalarial lead identification” (Nature, 2010).
Where “and” joins values, the source holds several entries; their conditions need not be identical. Equal entries are not always repeated.

What follows are molecules tested on Plasmodium falciparum (assay: GSK_TCMDC: Inhibition of Plasmodium falciparum 3D7 in whole red blood cells, using parasite LDH activity as an index of growth. Test compounds present at 2uM).
Assay type: functional
With `Cl.N#Cc1ccc2c(c1)CN(CC[C@H]1CC[C@H](NC(=O)/C=C/c3c[nH]c4ccccc34)CC1)CC2` the Inhibition was 92% and 97%.
With `Cn1nc(-c2ccc(NC(=O)Nc3cc(C(F)(F)F)ccc3F)c(F)c2)c2cnc(NCCCN3CCOCC3)nc21.O=C(O)C(F)(F)F` the Inhibition was 100%.
`CCCN(CCC)C(=O)c1cc(C(=O)N[C@@H](Cc2ccccc2)[C@H](O)CNC2CC2)cc(N2CCCCS2(=O)=O)c1` showed an Inhibition of 100%.
`CS(=O)(=O)O.c1ccc2c(CNCCCCCCNCc3c(OCC4CC4)ccc4ccccc34)c(OCC3CC3)ccc2c1` was tested, and the Inhibition was 93%.
`Cn1cccc1C(=O)NCC(CCNc1cc(=O)c2ccccc2[nH]1)NCc1cc(Br)cc(Br)c1` (stereo not given) gave an Inhibition of 92%.
For `CCCCCCCN1CC[C@@H](CCCc2ccnc3ccc(OCCC4CCNCC4)cc23)[C@@H](CC)C1.Cl`, the Inhibition was 100%.
Molecule `CCc1nc2ccc(C(=O)OC)nc2n1Cc1ccc2oc(-c3ccccc3N)c(Br)c2c1` has an Inhibition of 93%.
In the case of `Cl.Cn1cc(Br)c(-c2cccc(Nc3ccnc4cc(-c5nccs5)ccc34)c2)n1`, the Inhibition is reported as 91%.
`CC(O)C1CCCCN1C(=O)c1ccc(-c2cccc(-c3nc4cc(F)ccc4[nH]3)c2)cc1` (stereo not given) was tested, and the Inhibition was 100%.
For `COc1ccc(-c2cnc3ccc(N4CCCC4)nn23)cc1OC.O=CO`, the Inhibition was 98%.
`Nc1nc(N)c2c(ccc3c2ccn3Cc2ccccc2)n1` gave an Inhibition of 96%.
For `Cc1ccc2[nH]c3c(NCCN(C)C)ncnc3c2c1`, the Inhibition was 99%.
Molecule `CS(=O)(=O)CCNCc1ccc(-c2ccc3c(Nc4ccc(Cl)cc4F)ccnc3c2)o1` has an Inhibition of 99%.
`Cc1cc(C(=O)Nc2ccc3c(c2)CCN3C2CCN(Cc3cccc4cc[nH]c34)C2)no1` (stereo not given) gave an Inhibition of 97%.
For `COc1cc2ccccc2cc1CNCCCCCCNCc1cc2ccccc2cc1OC.CS(=O)(=O)O`, the Inhibition was 100%.
For `O=S(=O)(Nc1cccc(CCN2CCC(N3CCCCC3)CC2)c1)c1ccc(Cl)cc1`, the Inhibition was 94%.
With `O=C(NCCCCN1CCCC2c3cccc(O)c3CCC21)c1ccc(-c2ccccc2)cc1` (stereo not given) the Inhibition was 93%.
Molecule `COc1cc(NC(=O)c2ccc(-c3ccccc3)cc2)ccc1OCCCN1CCC(c2ccccc2)CC1.Cl` has an Inhibition of 100%.
`Cc1nc2nc(N)nc(N)c2c(C)c1Cc1ccccc1Cl.Cl` was tested, and the Inhibition was 93%.
`CC(C)CN(c1nc(C(=O)NNC(=O)[C@H](CC2CC2)NC(=O)c2cc3cc(OCCN(C)C)ccc3o2)cs1)C1CC1` was tested, and the Inhibition was 87%.
Molecule `O=C(Nc1ccc(CN2CCCCC2)cc1)c1ccc(COc2ccc([N+](=O)[O-])cc2)o1` has an Inhibition of 86%.
`Clc1cc(Nc2ncnc3cc(C#C[C@H]4CCCN4)sc23)cc2nc(Cc3ccccc3)[nH]c12.O=C(O)C(F)(F)F` gave an Inhibition of 91%.
For `Cl.O=C(NCCCCN1CCC(O)(c2ccc(Cl)cc2)CC1)c1ccc(Br)cc1`, the Inhibition was 82%.
`COc1ccc(N2CCN(CCCNC(=O)c3ccc(NC(=O)c4cc(Cl)cc(Cl)c4)cc3)CC2)c(OC)c1` gave an Inhibition of 100%.
`O=C(Nc1ccc(Cl)cc1)c1ccc(CN2CCCN(Cc3ccsc3)CC2)cc1.O=C(O)C(F)(F)F` was tested, and the Inhibition was 88%.
